In the library only some 3.4% were active in any assay of this set; here they are far more common.
GPR151 activ: activators of human GPR151 | Q8TDV0 | activation, % at 11.2 µM | PathHunter beta-arrestin GPR151 cells, luminescence | AID 1508602 | actives 1% (n = 650,000); in the data active = activation above about 4.9%;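 also: 0% = median of compound wells and 100% = cells with positive control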
Target sequence (Q8TDV0 whole entry, looked up): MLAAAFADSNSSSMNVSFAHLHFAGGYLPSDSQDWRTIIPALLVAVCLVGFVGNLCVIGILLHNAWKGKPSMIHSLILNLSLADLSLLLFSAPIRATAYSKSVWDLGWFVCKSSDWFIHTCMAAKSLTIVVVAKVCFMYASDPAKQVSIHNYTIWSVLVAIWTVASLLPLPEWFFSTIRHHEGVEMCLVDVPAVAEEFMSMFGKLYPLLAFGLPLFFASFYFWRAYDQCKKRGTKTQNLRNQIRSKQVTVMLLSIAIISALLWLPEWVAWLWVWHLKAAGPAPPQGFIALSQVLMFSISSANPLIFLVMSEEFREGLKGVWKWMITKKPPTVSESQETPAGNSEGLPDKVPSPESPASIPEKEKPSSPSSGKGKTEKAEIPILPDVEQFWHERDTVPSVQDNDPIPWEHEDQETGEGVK
MITF inh: human MITF inhibition, primary screen | actives 0.91% (n = 650,000) | O75030 | AlphaScreen MITF homodimerization, bead proximity signal | inhibition, % at 2.6 µM | AID 1259374; in the data active = inhibition above about 50%;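 also: 0% = vehicle wells with protein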
FBW7 activator: human FBW7 E3 ligase activation, primary screen. Q969H0. AlphaScreen FBW7–phospho-cyclin E peptide binding, activator screen. normalized activity (activation), % at 26.1 µM. actives 0.13% (n = 650,000). AID 1259310; in the data active = normalized activity above about 1.9%;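 also: purified mutant Fbw7 with reduced substrate affinity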
TEAD-YAP block: TEAD-YAP interaction inhibition; actives 1.4% (n = 640,000); HEK-TIYL cells, TEAD-Gal4/YAP UAS-luciferase luminescence; inhibition, % at 9.12 µM; AID 1259422; in the data active = inhibition above about 32%;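 also: 0% = median of test compound wells and 100% = reference inhibitor wells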
Numbers without * were called inactive.

SMILES	GPR151 activ	MITF inh	FBW7 activator	TEAD-YAP block
Nn1c(Cn2nnc3ccccc32)n[nH]c1=S	-0.1	20.3	0.2	4.5
O=C(c1cnccc1Nc1ccc2[nH]ncc2c1)N1CCCC(O)C1 (centres undefined)	0.5	3.6	-0.1	4.8
Cc1nc2ccccc2c(=O)n1CC(=O)N1CCOCC1	-1.5	10.4	0.7	6.4
Cc1cccc(C(=O)Nc2sccc2C#N)c1	-0.8	-10.5	0.1	-21.8
CC(/C=N\NC(=O)c1ccccn1)=C\c1ccccc1	-3.6	9.8	-0.1	34.0*
Cc1nc2c(cnn2-c2ccccc2)c(=O)n1-c1cccc2ccccc12	0.0	7.1	0.1	36.9*
COc1cc(Nc2nc(NCCc3ccc(O)cc3)c3[nH]cnc3n2)cc(OC)c1OC	-0.3	-8.3	-0.1	46.0*
CCOC(=O)C1=C(C)NC2=C(C(=O)CC(c3ccccc3)C2)C1c1cc(OC)ccc1OC (centres undefined)	1.8	-1.7	-0.2	1.3
O=C(Cc1n[nH]c(=O)c2ccccc12)OCC(=O)c1ccc2c(c1)OCCO2	-2.1	2.7	0.0	49.6*
COc1ccc(C(=O)O)cc1NC(=S)NC(=O)c1ccccc1C	-1.2	3.5	0.0	6.0
N#C/C(=C\c1ccc(-c2ccc(Cl)cc2)o1)C(=O)NCC1CCCO1 (centres undefined)	-0.9	-6.5	0.0	-7.2
O=C(NCc1ccncc1)c1ccc2cncc(-c3ccccc3)c2n1	-0.4	4.0	-0.4	71.1*
Cc1ccc(C(=O)Nc2c3c(nn2-c2ccccc2C)CS(=O)(=O)C3)cc1	1.0	-5.9	0.1	6.8
Cc1cc(Nc2ccc(N3CCOCC3)cc2)nc(Nc2ccccn2)n1	3.2	8.1	-0.2	12.3
COc1cccc2cc(-c3cn4ccc(C)cc4n3)c(=O)oc12	1.4	-1.9	-0.1	-69.5
Cc1ccc(C)n1CCCC(=O)Nc1ccc2c(c1)OCCO2	0.9	-0.9	0.0	59.0*
COc1ccc(O)c(/C=N/NC(=O)c2ccncc2)c1	0.8	20.2	-0.7	24.4
O=C(Cc1ccc(Br)cc1)Nc1ccncc1	1.6	-5.0	0.1	50.5*
CC(=O)c1cccc(Nc2nc(=S)[nH]c3ccccc23)c1	0.2	2.1	-0.1	61.3*
CCN1/C(=C/c2ccc3ccccc3[n+]2CC)Sc2ccc(I)cc21	4.1	17.7	0.2	68.3*
Nc1nc(NCc2ccccc2)cc(N2CCCC2CO)n1 (centres undefined)	1.3	-8.1	0.6	44.8*
COc1ccc(/C=N/Nc2ccc3ccccc3n2)c(OC)c1OC	-0.9	3.9	0.0	-39.7
O=C(CNCCN1CCOCC1)Nc1ccc(N2CCCCCC2)cc1	-0.2	32.0	-0.2	-3.6
CCOC(=O)Cn1c(=O)c(=O)n(C(C)C)c2ccc(S(C)(=O)=O)cc21	0.0	1.6	-0.2	-2.5
CC(=O)N(/N=C1\Sc2ccccc2C1=O)c1ccccc1I	-0.8	29.3	-0.2	76.0*
SMILES	GPR151 activ	MITF inh	FBW7 activator	TEAD-YAP block
COc1ccc2nc(NC(=O)c3nn(C)cc3C)sc2c1	-8.6	-3.1	3.6*	-19.0
COc1cccc(NC(=O)c2cc(C(C)C)n(-c3nc4ccccc4s3)n2)c1	0.0	-11.3	0.0	48.2*
O=C(CSc1ccccc1)N/N=C/c1cccc(Cl)c1	-0.2	-21.3	0.0	-3.5
COc1ccc(CNC(=S)Nc2cccc(C(C)=O)c2)cc1OC	0.7	21.0	-0.2	6.2
CCN(CC)c1ccc2cc(N3C(=O)CCC3=O)c(=O)oc2c1	1.1	7.9	0.1	62.1*
O=C(Nc1cc(=O)[nH]c(=O)[nH]1)c1cc([N+](=O)[O-])ccc1Cl	0.9	24.6	0.1	-11.5
CCOC(=O)C1(C)C=C(Nc2ccccc2[N+](=O)[O-])C(=O)N1c1ccccc1 (centres undefined)	-0.1	5.7	-0.2	4.0
Cc1ccc2nc(/C(C#N)=C\c3ccco3)[nH]c2c1	0.5	0.7	0.1	-60.7
Cc1nc(NCc2ccc(F)cc2)c2c(C)c(C)sc2n1	1.0	8.4	0.1	34.8*
Cc1cccc(Nc2c(-c3ccc(Cl)cc3)c(=O)c2=O)c1	-2.8	27.4	0.1	-16.3
CC(C)n1cnc2c(NC3CCN(Cc4ccccc4)CC3)nc(-c3cccc(N)c3)nc21	1.6	10.5	-0.2	90.0*
CCOCCCN(C(=O)C(F)(F)F)C(C(=O)NC1CCCCC1)c1cccs1 (centres undefined)	-0.6	5.9	0.2	-2.3
COc1ccc(C(=O)c2cc([N+](=O)[O-])ccc2N2CCOCC2)cc1	1.2	-6.4	-0.1	60.2*
CCN(c1ccc(OC)cc1)c1c(-c2ccccc2)c(=O)c1=O	0.0	11.5	-0.1	48.4*
CC(=O)Nc1ccc(NC(=O)c2cc(C)nc3ccc(C)cc23)cc1	1.3	-9.0	-0.1	34.9*
CCCC(=O)NC(c1cccc(F)c1)c1ccc2cccnc2c1O (centres undefined)	-0.2	20.4	-0.7	50.1*
C=CCNC(=O)CC(NS(=O)(=O)c1ccc(F)cc1)c1ccc(OC)cc1 (centres undefined)	-1.2	-7.7	-0.1	16.7
CC(C)n1cnc2c(Nc3ccccc3)nc(-c3cccc(N)c3)nc21	-1.2	5.7	0.2	13.1
COc1cccc(/C=N/Nc2cc(-n3cc(C)cn3)ncn2)c1O	-1.9	73.4*	-0.5	87.8*
CCC(C)NC(=O)Cn1ncc2ccccc21 (centres undefined)	-0.3	5.7	0.2	8.7
CC(=O)Oc1ccc2cc(-c3ccc4c(c3)OCCO4)c(=O)oc2c1	-4.0	10.2	0.0	62.5*
CCC1=NN2C(=N)/C(=C/c3ccc(OCCOc4ccccc4C)c(OC)c3)C(=O)N=C2S1	2.2	-10.2	-0.1	1.4
O=C(N/N=C\c1cccc(O)c1)c1ccccn1	-6.7	-6.3	-0.2	74.4*
CCOc1ccc(C2C(C(N)=O)=C(C)Nc3nc(-c4cccc(Cl)c4)nn32)cc1 (centres undefined)	-0.5	3.1	-0.1	0.8
COc1cccc(/C=N/Nc2ccc([N+](=O)[O-])cn2)c1O	-5.4	-12.0	8.6*	65.8*
SMILES	GPR151 activ	MITF inh	FBW7 activator	TEAD-YAP block
OCCNc1nc(Nc2ccncn2)nc2c1ncn2Cc1ccc(C(F)(F)F)cc1	-0.9	16.9	3.1*	-12.0
COc1ccn2c(C3CCN(C(C)=O)CC3)nc(-c3ccc(F)cc3)c2c1	-0.5	4.3	-0.7	-29.5
CCOC(=O)c1c(C)[nH]c(C(=O)N/N=C\c2ccccc2Cl)c1C	3.1	-7.2	0.0	40.1*
O=C(COc1ccccc1Cl)Nc1nccs1	-10.8	19.2	0.2	91.1*
c1ccc(CSC2=NCCS2)cc1	0.3	-2.2	0.0	-19.4
C=CCN=C1NN=C(c2cc(C)n(CC=C)c2C)CS1	-2.6	-1.8	-0.2	89.4*
